Columns and labels:
Experiment in all cases: PBM binding z-score (relative to random genomic background probes); higher = stronger binding; sequences stand for … in GC…GCGATTGACAGCGTAGAATGAAGG
[1] = system: PPARg:RXRa DBDmut IVT, anti-RXR (DBD mutation: RXRa K156A/R161A, NR concentration 270 nM, RXRa partner concentration 90 nM)
How it was run: (§1)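 Custom Agilent 4×180K protein-binding microarrays carried double-stranded probes. Their 34-nt variable regions held direct-repeat seeds, single-nucleotide variants, half-site ablations and random human genomic background sequences. Arrays were incubated 1 h with ligand-free nuclear receptor dimers in PBS pH 7.4, 2% milk, 0.02% Triton X-100, 1 mM DTT, 0.2 mg/mL BSA and 0.4 mg/ml salmon testes DNA. Antibodies against each partner (one per run) detected binding, and scanned fluorescence was regression-normalized. Binding z-scores use random background probes as reference.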

[2] = system: PPARg:RXRa IVT, anti-PPARg (NR concentration 270 nM, RXRa partner concentration 90 nM)
How it was run: as §1

[3] = system: PPARg DBDmut:RXRa IVT, anti-PPARg (DBD mutation: PPARg1 K132A/R137A, NR concentration 270 nM, RXRa partner concentration 90 nM)
How it was run: as §1

[4] = system: PPARg DBDmut IVT, anti-PPARg (DBD mutation: PPARg1 K132A/R137A, NR concentration 270 nM)
How it was run: as §1

[5] = system: PPARg homodimer (NR concentration 180 nM)
How it was run: as §1

[6] = system: PXR:RXRa (NR concentration 270 nM, RXRa partner concentration 90 nM)
How it was run: as §1

[7] = system: PXR homodimer (NR concentration 270 nM)
How it was run: as §1

[8] = system: RARa:RXR (NR concentration 270 nM, RXRa partner concentration 90 nM)
How it was run: as §1

[9] = system: RARa homodimer (NR concentration 270 nM)
How it was run: as §1

[10] = system: RARb:RXRa (NR concentration 270 nM, RXRa partner concentration 90 nM)
How it was run: as §1

| Sequence | PBM binding z-score [1] | PBM binding z-score [2] | PBM binding z-score [3] | PBM binding z-score [4] | PBM binding z-score [5] | PBM binding z-score [6] | PBM binding z-score [7] | PBM binding z-score [8] | PBM binding z-score [9] | PBM binding z-score [10] |
| --- | --- | --- | --- | --- | --- | --- | --- | --- | --- | --- |
| CCGACTGGGGCAAGATTACCATAACGCACAGCCA | 2.97 | 2.41 | -0.0501 | -0.549 | -0.195 | -0.741 | -0.382 | -0.513 | -0.747 | 0.315 |
| CCAGACATGTGAAAGGTAACTCAGTCTGGTACGC | 0.121 | 0.275 | -0.125 | 0.223 | 0.969 | 0.118 | -0.196 | 0.553 | 0.138 | 0.186 |
| CCGACTGGGGCAAGGTTATCATAACGCACAGCCA | 3.18 | 3.27 | -0.411 | -0.512 | 0.593 | 0.253 | -0.27 | 0.986 | -0.0927 | 1.5 |
| TCATATAGGTAATCCAGGTGAAAGTCGGCATCTA | 4.8 | 4.82 | 1.66 | 1.21 | 1.69 | 0.657 | 0.114 | 1.28 | 0.866 | 0.724 |
| GGAAGGAGGGCAAGTTGATAGCAGAGTTTGATGG | 3.75 | 3.16 | 0.411 | 0.837 | 2.03 | 1.44 | 2.2 | 0.685 | 1.5 | 2.54 |
| ACTATTAGTTGAGACGAGGGCAACAGATAGGTTG | 0.565 | 0.556 | 0.565 | 1.23 | 0.704 | 1.13 | 0.384 | 0.971 | 0.692 | 0.75 |
| ACTAGCAGGCCAAGTTTGGGTCCCTCAAACAAAG | 0.359 | -0.00665 | -1.13 | -1.25 | -0.378 | -0.465 | -0.57 | -0.00931 | -0.776 | 0.3 |
| TCTAGTTGGTCACGGAGGTAACACACGACGGGTA | 2.14 | 2.58 | 0.811 | 0.805 | 0.896 | 0.407 | 0.258 | 0.834 | 0.81 | 1.8 |
| TCGAGTAGGTTAGGGGCATTAAGAATGGCGTCGA | 2.21 | 1.23 | -0.687 | -1.11 | 0.475 | 0.596 | 0.671 | 0.713 | -0.193 | 1.04 |
| TCTTGTAGATTAGCAGGTTAAGAAAGCTGGCCAA | 1.76 | 0.791 | -0.369 | -0.0447 | 0.0886 | 0.329 | 0.0335 | 0.552 | 0.796 | 0.197 |
| CGTCCAAGGTCAAGGTCAGTGCAAGAGACTCGAA | 3.72 | 4.78 | -0.258 | -0.287 | 3.45 | 5.43 | 2.22 | 5.21 | 1.13 | 5.62 |
| GCTTGTTGATCAAGGTTAAGAAAGACTAAGCTAA | 0.197 | 0.134 | 0.234 | -0.0505 | -0.0187 | 0.387 | -0.694 | 0.658 | 0.254 | 0.66 |
| GCTTCTAGGTCAACTGATGGTCAGCTAAAGCTCG | 7.69 | 7.25 | 0.0953 | 0.797 | 2.01 | 1.97 | -0.405 | 3.16 | 0.124 | 4.42 |
| CCTTACGGGTCAAGGTTATAGCTCGGGTGGTACG | 2.32 | 3.66 | 0.883 | -0.415 | 1.91 | 3.16 | 0.16 | 3.72 | 0.652 | 4.12 |
| TCTGCTAGATCAGTTGGTCAGCTAACGAGCTGCC | 0.357 | -0.283 | -0.43 | -0.675 | -2.6 | -0.872 | -1.07 | -0.915 | -1.97 | -0.199 |
| CCTGCTAGGTCATGGTCAGCAAATCTACAGTATG | 4.25 | 3.63 | 0.173 | -0.183 | 1.03 | 1.15 | -0.302 | 2.22 | 0.017 | 3.7 |
| CGTACAAGGTCATAGGAGGTCAGTGAAGACAGAT | 3.97 | 5.5 | 1.11 | 0.76 | 3.74 | 6.82 | 3.5 | 5.66 | 1.72 | 5.44 |
| AGTCAAAGTTCACTAGGTAACGTATGATTCAGCT | 2.65 | 4.66 | 1.13 | 1.39 | 2.15 | 3.83 | 2.69 | 2.93 | 1.04 | 4.76 |
| CACACTAGGTCACGAAAGGTCAAAGTCGAATGAC | 7.74 | 8.37 | 3.1 | 1.95 | 5.51 | 7.26 | 2.87 | 7.78 | 2.46 | 5.97 |
| ACTAGCAGGCCCAGGGTCACTCAAGATTAGTCCG | -0.868 | 0.714 | -0.322 | -0.342 | 0.073 | 2.4 | 0.0496 | 2.75 | -0.377 | 2.27 |
| TAGCCTAGGTAATTGGGCCAGTATAGTACGCATC | 1.83 | 2.8 | 0.0704 | -0.276 | -0.531 | -0.502 | -0.469 | -0.743 | -0.501 | -0.455 |
| CAAACTGGGTCACGAAAGGTCAAAGTCGAATGAC | 8.29 | 8.88 | 2.86 | 1.62 | 5.34 | 7.09 | 2.6 | 7.48 | 2.73 | 5.56 |
| TCGAGGAGGTTACCAATGGGGCATTCAGCTTTCT | 1.15 | 1 | -0.386 | -0.775 | 0.8 | 1.05 | -0.411 | 1.43 | -0.136 | 1.67 |
| CCGACTGTGGCAAAGGTTACCATACTCAGTACGA | 2.07 | 3.83 | 0.000701 | -0.266 | 1.71 | 1.84 | 0.27 | 2.56 | 0.0109 | 1.9 |

From the supplement of paper PMC6555819
